Results as given in PubChem BioAssay (NCI).
The panel holds about 83,000 compounds, 20% with a hit somewhere; the sample as a whole holds those more often.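 Interpretation: 100, growth as untreated; towards 0, rising growth inhibition; 0, no net growth; 0 to -100, cell death. Compounds scoring below 10 were considered active.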 Unmarked numbers belong to inactive results. The source made the active and inactive calls.

What was measured:
Experiment in all cases: NCI-60 one-dose screen, 48 h (100 = growth as untreated, 0 = no growth, -100 = all killed)
Conditions in all cases: 10 µM unless noted
HCT-15 colon = test system: HCT-15 colon
HT29 colon = test system: HT29 colon
SNB-75 CNS = test system: SNB-75 CNS
SNB-19 CNS = test system: SNB-19 CNS
U251 CNS = test system: U251 CNS
PC-3 prostate = test system: PC-3 prostate
SK-MEL-5 melanoma = test system: SK-MEL-5 melanoma
UACC-62 melanoma = test system: UACC-62 melanoma
LOX IMVI melanoma = test system: LOX IMVI melanoma
SK-MEL-28 melanoma = test system: SK-MEL-28 melanoma

Row | Compound | growth (HCT-15 colon) | growth (HT29 colon) | growth (SNB-75 CNS) | growth (SNB-19 CNS) [%] | growth (U251 CNS) | growth (PC-3 prostate) [%] | growth (SK-MEL-5 melanoma) | growth (UACC-62 melanoma) [%] | growth (LOX IMVI melanoma) | growth (SK-MEL-28 melanoma) [%]
1 | Clc1ccc(COC(Cn2ccnc2)c2ccc(Cl)cc2Cl)cc1 (stereo not given) | 53% | 43.6% | 93.3% | 78 | 64.4% | 21.1 | 49.5% | 52.6 | 31.6% | 83.9
2 | Cn1cc(C=O)c2nccnc21 | 114% | 93% | 78.5% | 110 | 97.1% | 107 | 104% | 102 | 94.5% | 94
3 | Cc1ccccc1NC(=NCCCN1CC1)Nc1ccccc1C | 96% | 75.5% | 100% | 96.8 | 91.5% | 74.4 | 98% | 105 | 75.3% | 111
4 | COc1ccc(/C=C\c2cc(OC)c(OC)c(OC)c2)cc1OCC(=O)Nc1nc2ccc(F)cc2s1 | 45% | 39.9% | 15.6% | 72.6 | 21.2% | 40.4 | -0.28% (active) | 32.4 | 19.1% | 69.5
5 | CNC(=O)Oc1ccc2c(c1)OCO2 | 101% | 104% | 98.6% | 98.9 | 99% | 102 | 101% | 99.4 | 103% | 108
6 | [Cl][Hg][c]1cc[c]([Hg][Cl])o1 | -47.3% (active) | 30.9% | 54.4% | 15.4 | -40.8% (active) | 51.3 | 39.7% | 47.1 | -10.3% (active) | 49.1
7 | CC(=O)O[C@H](C[C@H](C(C)C)N(C)C(=O)[C@@H](NC(=O)[C@H]1CCCN1C)C(C)C)c1nc(C(=O)N[C@@H](Cc2ccccc2)C[C@H](C)C(=O)O)c(C)s1 | 17.7% | 2.64% (active) | 50.5% | 33.2 | 5.53% (active) | 19.2 | -19.2% (active) | 39.3 | 27.4% | 61.9
8 | C[C@]12CC[C@H]3[C@@H](C[C@@H]4SC(Nc5ccccc5)=N[C@@]45CC(O)CC[C@]35C)[C@@H]1CCC2O (stereo not given in full) | -30.2% (active) | -38.5% (active) | -5.43% (active) | 26.5 | -30.1% (active) | 39.2 | 34.5% | 39.8 | -81.5% (active) | 27.3
9 | O=C1CCC2(O)[C@@H]3Cc4ccc(O)c5c4[C@]2(CCN3Cc2ccoc2)C1O5 (stereo not given in full) | 100% | 102% | 85.1% | 101 | 101% | 44.2 | 100% | 109 | 92.2% | 115
10 | [Cl][Hg][c]1cc(Br)cc(Br)c1 | 38.2% | 46.4% | 21.6% | 17 | -55.9% (active) | 50.3 | 22.1% | 47 | 9.91% (active) | 59.5
11 | CC(=O)O[C@H](C[C@H](C(C)C)N(C)C(=O)[C@@H](NC(=O)[C@H]1CCCCN1C)C(C)C)c1nc(C(=O)NC2CCC(C(=O)O)CC2)cs1 (stereo not given in full) | 70.6% | 17.7% | -1.9% (active) | 40.9 | 33.2% | 48.5 | 49.8% | 28 | 35.5% | 71.4
